# This is part of a sample that, as a whole, favours compounds with a hit. Of some 79,000 tested, about 15% had one in any assay. Unmarked numbers belong to inactive results. The source made the active and inactive calls. No stated cut-off is given here; in the data, active means growth inhibition above about 70%; inactive means the rest.
# Experiments:
# [1] = NCI Yeast Anticancer Drug Screen. Data for the rad50 strain (AID 155);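 further: 0% = growth of vehicle-only cultures of the same strain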; conditions: S. cerevisiae rad50 strain growth inhibition, hits give high values
# How it was run: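 DNA repair mutant yeast, compound exposure, growth read-out; inhibition is taken relative to vehicle.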
# [2] = NCI Yeast Anticancer Drug Screen. Data for the mec2-1 strain (AID 157); conditions: S. cerevisiae mec2-1 strain, hits give high values
# How it was run: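 Using mec2-1 yeast: add compound, measure growth, express inhibition versus vehicle-treated cultures.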
# [3] = NCI Yeast Anticancer Drug Screen. Data for the sgs1 mgt1 strain (AID 161);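 further: 0% = growth of cultures given vehicle only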; conditions: S. cerevisiae sgs1 mgt1 strain, hits give high values
# How it was run: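 Growth of a repair-deficient yeast mutant was monitored after compound treatment and expressed as inhibition relative to vehicle-treated cultures.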
# [4] = NCI Yeast Anticancer Drug Screen. Data for the cln2 rad14 strain (AID 165);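 further: 0% = growth equal to vehicle treated cultures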; conditions: S. cerevisiae cln2 rad14 strain, hits give high values
# How it was run: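 Yeast strain cln2 rad14, bearing defects in cell cycle control and DNA repair, serves as the test system; values reflect growth inhibition compared with vehicle.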
# [5] = NCI Yeast Anticancer Drug Screen. Data for the bub3 strain (AID 167); conditions: S. cerevisiae bub3 mutant strain, hits give high values
# How it was run: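 In this screen, a yeast mutant lacking normal mitotic checkpoint function is challenged with compound. Relative growth versus vehicle gives the inhibition value.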
# [6] = NCI Yeast Anticancer Drug Screen. Data for the mlh1 rad18 strain (AID 175); conditions: S. cerevisiae mlh1 rad18 strain growth inhibition, hits give high values
# How it was run: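 Steps: expose repair-defective yeast to compound; measure growth; express inhibition against vehicle-treated controls.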
# [7] = at 5.0 µM (retest, dose inferred, filed as 0.5)
# [8] = at 50.0 µM (retest, dose inferred, filed as 5.0)
SMILES,"growth inhibition [1, 7]","growth inhibition [1, 8]",growth inhibition ([1]; at 50.0 µM),"growth inhibition [2, 7] [%]","growth inhibition [2, 8]",growth inhibition ([2]; at 50.0 µM),"growth inhibition [3, 7]","growth inhibition [3, 8]",growth inhibition ([3]; at 50.0 µM),"growth inhibition [4, 7] [%]","growth inhibition [4, 8]",growth inhibition ([4]; at 50.0 µM),"growth inhibition [5, 7]","growth inhibition [5, 8]",growth inhibition ([5]; at 50.0 µM),"growth inhibition [6, 7] [%]","growth inhibition [6, 8]",growth inhibition ([6]; at 50.0 µM)
NCC(CS)C(=O)NC(CS)C(=O)NC(CS)C(=O)NCCNc1ccc(NCCNC(=O)C(CS)NC(=O)C(CS)NC(=O)C(CN)CS)c2c1C(=O)c1c(O)ccc(O)c1C2=O (configuration not stated),80% (active),78% (active),61.1%,34,85% (active),70.8% (active),36%,82% (active),72% (active),23,84% (active),65.7%,36%,58%,65%,40,75% (active),53.9%
N#CCC(=O)N/N=C(/CC1(O)C(=O)Nc2c(Cl)cc(Cl)cc21)c1ccccc1 (configuration not stated),2%,35%,69.4%,10,43%,59.6%,-1%,-6%,71.1% (active),-7,23%,-20%,3%,22%,26.4%,5,16%,75.2% (active)
O=C(CC(O)(c1ccccc1)c1ccc(Cl)cc1)NC(=O)c1ccccc1O (configuration not stated),45%,93% (active),85% (active),40,98% (active),89% (active),48%,97% (active),91.6% (active),42,99% (active),89% (active),50%,99% (active),86.8% (active),53,97% (active),86.8% (active)
ON=C(CC(O)(C(F)(F)Cl)C(F)(F)Cl)CC(O)(C(F)(F)Cl)C(F)(F)Cl,50%,99% (active),99.7% (active),69,100% (active),99.6% (active),37%,99% (active),99.5% (active),68,99% (active),99.5% (active),23%,100% (active),99.8% (active),62,99% (active),99.5% (active)
O=C(O)CCC(=O)NNc1ccccc1,8%,68%,57.9%,-1,66%,85.9% (active),12%,58%,61.9%,8,81% (active),83.2% (active),14%,91% (active),90.3% (active),20,94% (active),86.1% (active)
N#C/C(=C/c1ccccc1B(O)O)C(=O)O,-151%,-5%,71.4% (active),-49,-36%,17%,-61%,-40%,31.3%,-62,-58%,13.1%,-77%,-96%,-8.9%,-140,-65%,65.8%
Cc1ccccc1NC(=S)N/N=C(/c1ccccc1)c1ccccn1,5%,94% (active),53.9%,-17,92% (active),61%,26%,92% (active),69.7%,-38,91% (active),68.4%,-47%,92% (active),76.3% (active),26,92% (active),75.4% (active)
C=C1CCC[C@@H]2[C@@](C)(CC3=CC(=O)C=CC3=O)C(C)CC[C@]12C (some centres not stated),39%,96% (active),98.5% (active),43,96% (active),88.7% (active),54%,97% (active),98.7% (active),7,93% (active),95.2% (active),27%,96% (active),98.6% (active),55,95% (active),98.5% (active)
CN=C(N)NN=C(c1ccc(Cl)cc1)c1ccc(Cl)cc1,32%,99% (active),87.8% (active),30,99% (active),91.2% (active),51%,99% (active),87.5% (active),48,98% (active),85% (active),52%,99% (active),83.2% (active),25,98% (active),92.4% (active)
O=c1c(Cl)c(Cl)oc(Cl)c1Cl,42%,98% (active),79.2% (active),30,99% (active),98.3% (active),45%,99% (active),88% (active),3,99% (active),94.5% (active),43%,99% (active),98.8% (active),54,98% (active),97.2% (active)
O=C(O)c1cccc2c1Oc1c(cccc1C(=O)O)S2,3%,1%,98.3% (active),0,9%,98.2% (active),0%,3%,98.3% (active),2,6%,98.2% (active),1%,1%,98.8% (active),2,-2%,98.5% (active)
CSc1cccc(N2C(=O)C=CC2=O)c1,42%,52%,91.5% (active),49,48%,93.4% (active),100% (active),100% (active),94% (active),69,100% (active),91.5% (active),100% (active),100% (active),92.7% (active),34,45%,92.5% (active)
O=[N+]([O-])C12CCCCC1([N+](=O)[O-])CCCC2 (configuration not stated),-1%,41%,62.9%,-5,30%,21.6%,-3%,33%,35.5%,-9,22%,31.1%,-1%,65%,84.8% (active),0,28%,37.8%
Cc1ccc(C2=C(C#N)C(c3ccccc3)C(C#N)=C(N)O2)cc1 (configuration not stated),57%,95% (active),97.5% (active),53,99% (active),98.5% (active),71% (active),98% (active),97.8% (active),35,99% (active),98.9% (active),48%,98% (active),97.9% (active),59,98% (active),98.5% (active)
CC1CCCC(C)C1=O (configuration not stated),4%,3%,8.7%,-4,0%,-12.2%,-7%,3%,-13.4%,3,7%,13.8%,5%,10%,3%,2,3%,-4.35%
O=C1C=C(c2ccccc2)O/C1=C/C(=O)c1ccc(Cl)cc1,32%,32%,53.3%,32,32%,65.2%,40%,40%,79% (active),11,11%,39.6%,16%,16%,65%,32,32%,52.9%
Cc1ccc(C(CN(C)C)C(=O)c2ccccc2)cc1C (configuration not stated),-4%,97% (active),4.8%,-2,97% (active),3.35%,-4%,93% (active),36.3%,-3,42%,-23.6%,-2%,97% (active),69.4%,-6,98% (active),27.4%
O=C(/C=C/c1cccc2ccccc12)c1cccc([N+](=O)[O-])c1,11%,-10%,12.3%,-25,-15%,-4.05%,-2%,2%,14.3%,7,5%,0%,-8%,-12%,-5.2%,-12,-51%,-5.35%
Cc1ccccc1C1c2c(C)cccc2C(=O)CC1CC(=O)O (configuration not stated),4%,60%,58%,1,72% (active),81.5% (active),-1%,75% (active),82.3% (active),-41,70% (active),13.3%,6%,67%,70% (active),8,83% (active),81.6% (active)

# — PubChem BioAssay (NCI)
